Measurements published in PubChem BioAssay AID2315 (National Center for Advancing Translational Sciences (NCATS), 2010).
In all, about 290,000 compounds went through this assay and about 27,000 (9.3%) were called active. Cut-off read from the data, not from the text of the source: active = inhibition mostly above about 28% (no sharp cut-off); inactive = mostly below about 43%. For the sample, actives were picked, then their nearest neighbours and some compounds at random.

assay: A qHTS for Small Molecule Inhibitors of Shiga Toxin; settings: Vero cells, Shiga toxin protein synthesis inhibition reporter; at 38.7 µM, active compounds read high; note: 0% is about no effect

SMILES	inhibition
Cc1ccc(NC(=O)CSc2cccc3cccnc23)c(C)c1	21.1% (inactive)
Cc1cc(C)nc(NC(=O)Nc2ccccc2C(F)(F)F)n1	59.8% (active)
CCOc1ccccc1NC(=O)CCS(=O)(=O)c1cccc2nsnc12	-10.2% (inactive)
COc1ccc(NC(=O)C2CCC(CNS(=O)(=O)c3csc(C(N)=O)c3)CC2)cc1OC (stereo not drawn)	-12.8% (inactive)
O=C(NCc1ccccn1)c1cc(Br)ccc1Cl	29.6% (inactive)
CCc1cc2c(=O)n(-c3ccccc3)c(SCC(=O)O)nc2s1	-7.15% (inactive)
O=C(Nc1ccc(F)cc1)c1ccc(S(=O)(=O)NCc2cccnc2)cc1	27.5% (inactive)
CNC(=O)COC(=O)c1cc(-c2ccc(OC)cc2)nc2ccccc12	54.5% (active)
Cc1cccn2c(=O)c3cc(C(=O)NCCN4CCOCC4)c(=N)n(Cc4cccnc4)c3nc12	-22.4% (inactive)
CCCCn1c(SCC(=O)N2CCOCC2)nc2c1c(=O)n(C)c(=O)n2C	-5.05% (inactive)
O=C(c1ccccc1F)N(Cc1ccccc1)Cc1ccccc1	18% (inactive)
CC(C)NC(=S)NN=C1CCCCCCCCCCC1	4.86% (inactive)
CCOc1ccc(NC(=O)Nc2cc(C)ccc2OC)cc1	29.4% (active)
O=C(CCl)NNc1nc(-c2ccccc2)c2cc(Cl)ccc2n1	-6.68% (inactive)
COc1ccccc1-c1cc(C(=O)NCCCn2ccnc2)no1	24.1% (inactive)
Cc1cccc(C(=O)OC(C)CN2CCCC2)c1 (stereo not drawn)	5.97% (inactive)
O=C(O)CCCn1c(=O)c2cccn2c2ccc(F)cc21	-8.92% (inactive)
CCOC(=O)CNc1nc(Cl)nc(Nc2ccc(OC)cc2OC)n1	26.8% (inactive)
Cn1cnnc1SCc1nnc(-c2ccccc2Br)o1	58.3% (active)
COc1ccc(CCNC(=O)CN(C)S(=O)(=O)c2ccc3nc(C)sc3c2)cc1OC	16.5% (inactive)
O=C1CS(=O)CN1c1ccc(Oc2ccccc2)cc1 (stereo not drawn)	-11.4% (inactive)
CC(C)=C1SC(N2CCN(c3ccc(C)c(Cl)c3)CC2)=NC1=O	7.4% (inactive)
CCSCc1nc(N)nc(NCCc2ccccc2)n1	15.6% (inactive)
Cc1ccc(C2CC(c3cccc(NS(C)(=O)=O)c3)=NN2S(C)(=O)=O)cc1 (stereo not drawn)	77.9% (active)
O=C(CSc1nnc(-c2ccccc2O)o1)NC1CCCCC1	-7.64% (inactive)
CCN(CC)c1ccc2c(Nc3ccccc3)c(C=O)c(=O)oc2c1	29.5% (inactive)
C/C(=N/NC(=O)c1ccc(Br)o1)c1ccc(C)o1	91.6% (active)
CC(C)OC(=O)c1ccc(COc2ccc3ccc(=O)oc3c2)o1	56.4% (active)
